Source: PubChem BioAssay AID1578 (Sanford-Burnham Center for Chemical Genomics, 2009)
Screen size: about 290,000 compounds; about 3,000 (1%) were called active. This excerpt belongs to a sample that is enriched for actives. Unmarked numbers belong to inactive results. No stated cut-off is given here; in the data, active means inhibition mostly above about 36% (no sharp cut-off); inactive means mostly below about 34%.

Test: NOD1 signaling inhibitors, primary screen, cell-based, luminescence, uHTS (AID 1578);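 further: HEK-293T reporter cells stimulated with the NOD1 agonist gamma-tri-DAP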
Settings: NOD1-driven NF-kB luciferase reporter cells, at 4 µM, stronger effect = higher value

Compared with `O=C(COC(=O)CCSc1ccccc1)Nc1ccc(F)cc1Cl`, `COc1ccccc1C(=O)NCCC(=O)NCCOc1ccccc1` is higher in inhibition: -14% for the first, 7.7% for the second.

First: CC(C)C(NS(=O)(=O)c1cccc2nsnc12)C(=O)NC1CCCCC1 (centres undefined)
Second: O=S(=O)(NC1CCCCC1)c1ccc(Br)s1
The inhibition of the first is higher: -5.2% for the first, -13.1% for the second.

Going from `CCCCN1CN(S(=O)(=O)c2ccc(OC)cc2)c2nc3ccccc3nc21` to `COc1ccc(OCCn2c(NC(=O)c3ccco3)nc3ccccc32)cc1`, the inhibition rises from -13.8% to 9.1%.

Compared with `CCCCCCS(=O)Cc1ccccc1` (centres undefined), `CCC1CCCCN1C(=O)CCCc1ccccc1` (centres undefined) is lower in inhibition: -9.9% for the first, -21% for the second.

Compared with `CN(C(=O)COc1ccccc1C(=O)NCCc1ccccc1)c1ccccc1`, `O=C(Nc1nc2ccccc2n1CCOc1ccccc1)c1ccco1` is higher in inhibition: -33.9% for the first, 35.8% for the second.

First: CCN(CCO)Cc1cc(=O)oc2c(C)c(C)ccc12
Second: Cc1ccc(NC(=S)N(Cc2ccc(Br)cc2)Cc2ccc(C(=O)O)cc2)cc1C
The inhibition of the first is higher: 8.5% for the first, -22.8% for the second.

First: CCN1C=C(Cc2cccs2)C2=C(C1)C(c1cccs1)C(C#N)=C(N)O2 (centres undefined)
Second: CCN1C=C(Cc2ccc(F)cc2)C2=C(C1)C(c1ccc(F)cc1)C(C#N)=C(N)O2 (centres undefined)
The inhibition of the first is higher: 30.4% for the first, 21.1% for the second.

First: O=C(CCn1nnc2ccccc21)N1CCN(c2ccccc2)CC1
Second: O=C(c1ccc(F)cc1)N1CCN(C2=NS(=O)(=O)c3ccccc32)CC1
The inhibition of the first is higher: 7.2% for the first, -41.6% for the second.

First: Cc1c(O)nc(SCC(=O)Nc2nccs2)n(-c2ccccc2F)c1=O
Second: Cc1nn(-c2ccccc2)c(C)c1NC(=O)COc1ccc(C#N)cc1
The inhibition of the first is lower: -42.1% for the first, -20.8% for the second.

First: CCOC(=O)NNC1CC(=O)N(c2ccccc2)C1=O (centres undefined)
Second: CCOC(=O)C1CCN(C(=O)CN(c2cc(Cl)ccc2OC)S(=O)(=O)c2ccccc2)CC1
The inhibition of the first is higher: -12% for the first, -33.5% for the second.

Going from `CCc1nccn1S(=O)(=O)c1cc(OC)c(Cl)cc1OC` to `COc1ccc2cc(C(=O)/C=C/c3cc(OC)c(O)c(OC)c3)ccc2c1`, the inhibition rises from -4.5% to 62.6%.

First: CC(=O)Nc1c(C(=O)O)oc2ccc(Cl)cc12
Second: COc1ccc(/C=C/C(=O)c2ccc(Cl)s2)cc1O
The inhibition of the first is higher: 2.5% for the first, -46% for the second.

Going from `O=S(=O)(NC1CCCC1)c1ccc(Br)s1` to `O=S(=O)(CC(CN1CCCCC1)N1CCCCC1)c1ccccc1` (centres undefined), the inhibition rises from -14% to 9.2%.

Compared with `COc1ccc(C(=O)NCC(=O)OCC(=O)Nc2cc(OC)ccc2OC)cc1`, `COc1ccc(C(=O)/C=C/c2ccc(OC)c(O)c2)c(F)c1` is higher in inhibition: -4.7% for the first, 36.2% for the second.

First: NNc1nc(-c2ccccc2)cc(-c2ccccc2O)n1
Second: Cc1ccc(-c2nnc(OCc3cccnc3)c3ccccc23)cc1
The inhibition of the first is higher: 3.5% for the first, -11.3% for the second.

Going from `O=[N+]([O-])c1cc(C(F)(F)F)ccc1Sc1ccccn1` to `CCOc1ccc(NC(=O)CC(NCc2ccccn2)C(=O)O)cc1` (centres undefined), the inhibition falls from -1.5% to -2.9%.

First: Oc1c(Cl)cc(Cl)c2c1NCCC2
Second: Oc1c(Cl)cc(Cl)cc1Sc1cc(Cl)cc(Cl)c1O
The inhibition of the first is higher: -5.4% for the first, -35.5% for the second.

Compared with `O=C(NC(=S)NCCO)c1sc2ccccc2c1Cl`, `COc1cc(/C=C/C(=O)c2ccc3c(c2)OCO3)cc(Cl)c1O` is higher in inhibition: -51.4% for the first, 13.2% for the second.

First: O=S(=O)(CC(CN1CCCCC1)N1CCCCC1)c1ccc2ccccc2c1 (centres undefined)
Second: O=C(CN1CCN(C(=O)C2CCCO2)CC1)Nc1ccc(F)cc1 (centres undefined)
The inhibition of the first is higher: -6.3% for the first, -12% for the second.

Compared with `OCCC1CN(Cc2cccc3nonc23)CCN1C1CCCCC1` (centres undefined), `CCOC(=O)C1CCN(c2ccc(-c3cccs3)nn2)CC1` is higher in inhibition: -25.9% for the first, -0.9% for the second.

First: c1csc(-c2ccc(N3CCOCC3)nn2)c1
Second: COc1cccc(NS(=O)(=O)c2cc3c(cc2C)N(C)CCO3)c1
The inhibition of the first is lower: -11.8% for the first, -2.7% for the second.

With `CCN1C=C(Cc2ccccc2C)C2=C(C1)C(c1ccccc1C)C(C#N)=C(N)O2` (centres undefined) the inhibition was 71.8% (active).
For `Cc1ccc(S(=O)(=O)NC2CC2)s1`, the inhibition was 45.4% (active).
For `Oc1c(Cl)cc(Cl)c(Cl)c1Cc1c(O)c(Cl)cc(Cl)c1Cl`, the inhibition was 85.9% (active).
In the case of `O=S(=O)(CC(CN1CCCC1)N1CCCC1)c1ccc2ccccc2c1` (centres undefined), the inhibition is reported as 51.2% (active).
In the case of `COc1ccc(C(=O)/C=C/c2cc(OC)c(O)c(OC)c2)c(F)c1`, the inhibition is reported as 93.6% (active).
With `COc1cc(/C=C/C(=O)c2ccc(Cl)s2)cc(OC)c1O` the inhibition was 76.4% (active).
In the case of `CC1CCN(c2ccc(-c3cccs3)nn2)CC1`, the inhibition is reported as 31.4% (active).
